In PubChem BioAssay AID2069 (Sanford-Burnham Center for Chemical Genomics, 2009) one finds inhibition data, which are given here for 61 compounds.

The structures appear in SMILES notation. Screen size: about 1,200 compounds; about 210 (18%) were called active. No stated cut-off is given here; in the data, active means inhibition above about 30%; inactive means the rest. Only a sample is shown.

A short description of the test: HTRF signal interference by compounds, confirmation, artefact control for SUMOylation inhibitor project, biochemical, uHTS (AID 2069). To be noted: HTRF interference counterscreen, fluorescence, at 35 µM, stronger effect = higher value. (In general: TR-FRET usually uses a lanthanide donor and a delayed reading to cut background.)
On to `Cc1nn(CC(=O)Nc2ccc(C(=O)N(C)C)cc2)c(=O)c2ccccc12`, for which the inhibition (commonly the relative decrease from the control value, in per cent) was -0.95% (inactive). As to `CN(C)c1cccc2cccc(N(C)C)c12`, the inhibition was 13.3% (inactive). For the compound `CCOc1ccc(NC(=S)Nc2ccc3nsnc3c2)cc1`, the inhibition was 19.4% (inactive). Turning to `O=C(Nc1ccccc1O)c1cc(S(=O)(=O)N2CCOCC2)c(Cl)cc1Cl`, the inhibition was 10.6% (inactive). On to `Cc1ccc(S(=O)(=O)N2CCCCC2)cc1NC(=O)COC(=O)c1c(F)cccc1F`, for which the inhibition is -11.4% (inactive). The result for `NC1=NC(=O)/C(=C\c2ccco2)S1` reads 16.6% (inactive); that for `O=S(=O)(Nc1ccc(O)c2ccccc12)c1cccs1`, -16.9% (inactive). For `CCCCn1c(NS(=O)(=O)c2ccccc2)c(S(=O)(=O)c2ccc(C)cc2)c2nc3ccccc3nc21` the value was 16.1% (inactive). The result for `O=C(CN1C(=O)S/C(=C\c2ccccc2)C1=O)NNC(=O)c1ccccc1O` reads 2.55% (inactive); that for `Nc1ccc2nc(-c3ccc(-c4nc5ccc(N)cc5[nH]4)cc3)[nH]c2c1`, 25.4% (inactive). Regarding `C/C(=N\NC(=O)c1cc(O)cc(O)c1)c1ccc(NC(=O)Cc2ccccc2)cc1`, the inhibition is 25.6% (inactive). `CC(=O)NC1C(=O)N(CCN2CCOCC2)c2ccc(Br)cc21` (stereo unspecified): the inhibition is 32.2% (active).

For the compound `COc1cc(NC(=O)c2cnc(N)s2)cc(C(=O)Nc2cccc(C(F)(F)F)c2)c1`, the inhibition is 8.1% (inactive). Consider `CCc1cc(=O)oc2c3c(cc(OCC(=O)NCCCCCC(=O)O)c12)OC(C)(C)CC3`, for which the inhibition was 29.8% (inactive). On to `COc1ccccc1CCn1c(N)c(C#N)c2nc3ccccc3nc21`, for which the inhibition is 17.6% (inactive). The result for `COCCNC(=S)Nc1cccc2cnccc12` reads 4.9% (inactive); that for `CC(C)c1ccc(S(=O)(=O)/N=C2/C=CC(=O)c3ccccc32)cc1`, 11.3% (inactive); that for `Cc1ccc(S(=O)(=O)C(C#N)c2nc3ccccc3nc2N2CCCC2)cc1` (stereo unspecified), -7.1% (inactive).

Regarding `C=CCn1c(N)c(C(=O)Nc2cccc(C)c2)c2nc3ccccc3nc21`, the inhibition was 6.4% (inactive). `O=C1N/C(=N/N=C/c2ccccc2O)SC1Cc1ccc(F)cc1` (stereo unspecified): the inhibition is 64% (active).

As for `C=CCNC(=O)c1c(N)n(-c2cccc(S(N)(=O)=O)c2)c2nc3ccccc3nc12`, the inhibition was 33% (active). Consider `S=C(Nc1ccc2nsnc2c1)NC1CCCCC1`, for which the inhibition is 10.2% (inactive). For `Cc1ccccc1C(=O)Nc1cccc(C(=O)N/N=C/c2cc(Cl)cc([N+](=O)[O-])c2O)c1` the value was -53.5% (inactive); for `O=C(Nc1ccc2nc(-c3ccco3)c(-c3ccco3)nc2c1)N1CCN(c2ccccn2)CC1`, 12.2% (inactive); for `S=c1[nH]nc(-c2ccncc2)n1/N=C/c1cn(-c2ccccc2)nc1-c1ccc(Cl)cc1`, -1.35% (inactive).

As to `CSc1nnc(SCc2nc3sc(C(=O)O)c(C)c3c(=O)[nH]2)s1`, the inhibition was 31.2% (active). Take `CCCC(=O)NC(=S)Nc1cccc2c(O)cccc12`: the inhibition was 11.1% (inactive). With `COc1ccc(OC)c(S(=O)(=O)NCCc2cn3ccsc3n2)c1`, the inhibition was -8.15% (inactive). With `O=C(N=Nc1c(O)[nH]c2ccc([N+](=O)[O-])cc12)c1ccccc1Cl`, the inhibition is 7.65% (inactive). `C=CCn1c(NC(=O)c2ccccc2Cl)c(C#N)c2nc3ccccc3nc21`: the inhibition is 28.9% (inactive). In the case of `COc1ccc(S(=O)(=O)C(C#N)c2nc3ccccc3nc2N2CCCCC2)cc1` (stereo unspecified), the inhibition was -7.95% (inactive). For `COc1cc(/C=C2\C(=O)N(c3ccc(S(N)(=O)=O)cc3)N=C2C)ccc1OC(=O)c1ccco1`, the inhibition was 19.1% (inactive). `COc1ccc2nc(/C(C#N)=C\c3ccc(C(=O)O)cc3)[nH]c2c1`: the inhibition was 47.6% (active). For `Cc1cccc(/C=N/NC(=O)C(C)Nc2cccc3ccccc23)n1` (stereo unspecified) the value was 1.6% (inactive). On to `CCCc1cc(=O)oc2cc(OCC(=O)Nc3ccc(S(N)(=O)=O)cc3)ccc12`, for which the inhibition is 21.4% (inactive). Regarding `NC(=O)c1ccc(N=C2C(=O)Nc3ccc([N+](=O)[O-])cc32)cc1`, the inhibition is -4.65% (inactive). As to `C=CCNc1nc(NCc2ccccc2)c(C#N)c2c1CN(C)CC2`, the inhibition is 18.9% (inactive). For `CC(=O)Nc1ccc(-c2cn3cccnc3n2)cc1` the value was 52.3% (active); for `CCOC(=O)c1c(NC(=O)c2ccco2)n(C2CCCCC2)c2nc3ccccc3nc12`, 21.2% (inactive). For `CCOC(=O)C1=C(C)N=c2s/c(=C\c3ccc(OCC(=O)O)cc3)c(=O)n2C1c1ccc(OC(C)C)cc1` (stereo unspecified), the inhibition is 12.8% (inactive). With `N#Cc1cnn2c(-c3ccccc3)ccnc12`, the inhibition was 36.5% (active). The result for `CSCC[C@H](NC(=O)Cc1c(C)c2c(cc(C)c3c(C)c(C)oc32)oc1=O)C(=O)O` reads 48.5% (active).

Turning to `CN(C)/C=C1\Oc2ccc3ccccc3c2C1=O`, the inhibition is -6.85% (inactive). For `O=C(CNc1ccc2ccccc2c1)N/N=C/c1cc2ccccc2nc1Cl` the value was 2.4% (inactive). Take `O=C(N/N=C/c1ccc(-c2ccc(Cl)c(C(=O)O)c2)o1)c1cc2c(ccc3ccccc32)o1`: the inhibition was 50.7% (active). The result for `Cc1oc2c(c(C)cc3oc(=O)c(CC(=O)N[C@@H](C)C(=O)O)c(C)c32)c1C` reads 53.8% (active). For `COc1ccccc1NC(=O)Cn1nc(C)n2cccc2c1=O` the value was -4.55% (inactive); for `O=C(Nc1ccc(-n2nncc2-c2ccco2)cc1)c1cc2ccccc2oc1=O`, 9.4% (inactive); for `Cc1ccc(NC(=O)c2ccccc2OCC(=O)Nc2cccc(Cl)c2C)nc1`, 7.7% (inactive).

On to `Nc1ccc(N2CCN(CCCCN3C(=O)C4CCCN4C3=O)CC2)cc1` (stereo unspecified), for which the inhibition was -7% (inactive). The result for `O=S(=O)(Nc1cc2nc3ccccc3nc2n1Cc1ccccc1)c1ccc(Cl)cc1` reads 24.5% (inactive). The result for `Cc1c(CC(=O)O)c(=O)oc2c(C)c(OCc3ccccc3Br)ccc12` reads -1.95% (inactive). For `COc1cccc(C(c2c(C)[nH]n(-c3ccccc3)c2=O)c2c(C)[nH]n(-c3ccccc3)c2=O)c1OC`, the inhibition was -27.4% (inactive). In the case of `CCOc1ccc(-n2c(SCC(=O)Nc3ccc(CC)cc3)nc3n[nH]c(C)c3c2=N)cc1`, the inhibition is 23.6% (inactive).

In the case of `CC(=O)Oc1c(/C=C(\C#N)C(N)=O)[nH]c2ccccc12`, the inhibition is -17.9% (inactive).

In the case of `Oc1ccc(NCc2cccc(OCc3ccccc3)c2)cc1`, the inhibition was -19.4% (inactive). In the case of `COc1ccc(NCc2cc3ccccc3[nH]c2=O)cc1`, the inhibition is 11.8% (inactive). Turning to `[O-]/C(=C(\C(=S)Nc1cccc2ccccc12)[n+]1ccccc1)c1ccc(Cl)s1`, the inhibition was -8.3% (inactive). For `Cc1ncc(CO)c(/C=N/NC(=O)c2cc(O)c(O)c(O)c2)c1O` the value was 0.4% (inactive); for `O=C(CCc1ccccc1)NNc1cc(N2CCCCC2)nc(N2CCCCC2)n1`, 14.2% (inactive). As to `O=C1C(NS(=O)(=O)c2cccs2)=C(N2CCN(c3cccc(C(F)(F)F)c3)CC2)C(=O)c2ccccc21`, the inhibition is -7.25% (inactive).
